# Bioassay records deposited in PubChem BioAssay by National Center for Advancing Translational Sciences (NCATS).
# A549 tox: kills or reduces viability of A549 cells in Nrf2 counter-screen. hit rate 0.16% among 390,000. A549 ARE-Fluc cells, CellTiter-Fluor viability, 18-24 h. AID 504648. Potency, µM (series often up to 46 µM), for the others: at the top dose activity change, negative = cytotoxicity, usual class: inhibitors; also: potency is read from the fitted curve at half-maximal effect; % is scaled to controls: 0 for no effect and ±100 for the full control effect
#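 A549 ARE_Fluc cells in 5% FBS OPTI-MEM were exposed to compounds in concentration-response for 18-24 h at 37 deg C. Viability was read by CellTiter-Fluor fluorescence (Ex 405/Em 525) after 30 min, before the luciferase read.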
# IDH1 R132H inh: human IDH1 R132H inhibition. IDH1-R132H enzyme, NADPH consumption, diaphorase/resazurin fluorescence. O75874. hit rate 0.093% among 390,000. Potency, µM (series often up to 76.6 µM), without a hit: top-dose activity change, negative = inhibition, actives largely listed as inhibitors; also: potency is read from the fitted curve at half-maximal effect; % is scaled to controls: 0 for no effect and ±100 for the full control effect; nearly all actives have a fitted effect of over 65% in size
#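 IDH1-R132H (0.5 ug/mL dispensed) in pH 7.5 Tris buffer was preincubated 30 min with compound, then given a substrate mix of 0.016 mM NADPH and 2 mM alpha-KG for 80 min at room temperature; remaining NADPH was read by diaphorase/resazurin fluorescence.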
# Nrf2 activator: activates Nrf2 signaling | Potency, µM (doses to about 46.1 µM), for the others: at the highest dose activation, actives largely listed as activators | AREc32 ARE-luciferase reporter (MCF7-derived line), luminescence, 24 h | hit rate 0.31% among 410,000; also: potency is read from the fitted curve at half-maximal effect; % of control where 0% means no effect; nearly all actives have a fitted effect of over 65% in size
#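 Luciferase luminescence (Steady-Glo, 30 min at room temperature) served as the read-out of ARE activation in AREc32 cells treated with compounds for 24 hr at 37 deg C.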
# Nrf2 inh: blocks Nrf2 signaling; A549 ARE-Fluc reporter, luciferase luminescence, 18-24 h; Potency, µM (highest dose often 46 µM), inactives show at the top dose activity change, negative = inhibition, most hits filed as inhibitors; hit rate 2.1% among 360,000; also: potency is read from the fitted curve at half-maximal effect; % is scaled to controls: 0 for no effect and ±100 for the full control effect; nearly all actives have a fitted effect of over 60% in size
#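 Two sequential reads on A549 ARE_Fluc cells exposed to compound for 18-24 h: a CellTiter-Fluor fluorescence read for viability, then a luciferase luminescence read for Nrf2/ARE activity.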
# LDHA inh: inhibitors of human lactate dehydrogenase A. P00338. purified LDHA, NADH/diaphorase-resazurin fluorescence; active compounds read low. activity change, % (values are at about 110 or 230 µM). hit rate 0.15% among 480,000. AID 1347041; in the data active = activity change below about -30%; inconclusive = mostly about -25% to -30%;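 also: plate controls were DMSO wells for no effect and wells without enzyme for full effect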
#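 LDH5 2 nM; NADH 0.06 mM, pyruvate 0.2 mM; 200 mM Tris pH 7.4, EDTA, Tween-20; 5 min RT. Detection: diaphorase 0.133 mg/mL + resazurin 37 µM, fluorescence ex540/em590 at 0 and 20 min; normalized to enzyme-free and DMSO wells.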
# 12-LOX inh: ALOX12 (human) lipoxygenase inhibition; hit rate 1.1% among 580,000; P18054; purified 12hLO, xylenol orange hydroperoxide absorbance; Potency, µM (highest dose often 108 µM), for inactives: at the highest dose activity change, negative = inhibition, most hits filed as inhibitors; also: potency is read from the fitted curve at half-maximal effect; % is scaled to controls: 0 for no effect and ±100 for the full control effect
# Target sequence (P18054 whole entry, looked up): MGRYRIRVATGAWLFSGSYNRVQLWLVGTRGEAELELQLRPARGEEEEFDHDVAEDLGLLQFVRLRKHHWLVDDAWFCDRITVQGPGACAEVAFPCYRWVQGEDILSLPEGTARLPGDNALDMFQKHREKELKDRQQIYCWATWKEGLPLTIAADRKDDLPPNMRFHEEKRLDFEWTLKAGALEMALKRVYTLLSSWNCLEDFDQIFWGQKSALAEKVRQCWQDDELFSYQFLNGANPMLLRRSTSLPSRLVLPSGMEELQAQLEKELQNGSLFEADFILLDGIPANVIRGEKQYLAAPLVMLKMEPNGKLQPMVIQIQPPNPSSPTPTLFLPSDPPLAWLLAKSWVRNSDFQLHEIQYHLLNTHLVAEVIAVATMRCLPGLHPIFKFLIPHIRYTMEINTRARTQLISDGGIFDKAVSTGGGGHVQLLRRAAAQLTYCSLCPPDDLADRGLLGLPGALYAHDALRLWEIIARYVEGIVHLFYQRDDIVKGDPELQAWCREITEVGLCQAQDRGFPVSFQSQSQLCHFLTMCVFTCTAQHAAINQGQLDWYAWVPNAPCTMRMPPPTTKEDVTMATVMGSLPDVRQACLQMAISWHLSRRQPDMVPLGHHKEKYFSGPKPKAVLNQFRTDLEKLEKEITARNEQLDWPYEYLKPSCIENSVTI
#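 Hydroperoxide product was detected by ferrous iron/xylenol orange as the 573 to 405 nm absorbance ratio. Arachidonic acid at 40 uM (final) was turned over for 30 min at room temperature by 150 nM human 12hLO, pH 7.0 Hepes buffer, after 15 min compound preincubation.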
# * = called active by the depositor; u = inconclusive; x = no result given; ! = repeats disagree; [ ] = dose if it differs, or a comment. In the library only some 2.7% were active in any assay of this set; here they are far more common. Unless noted, calls follow the shape of the dose curve; as a rule, active = well fitted curve in the direction sought with a large enough effect; inconclusive = small, poorly fitted or top-dose-only effect, or another doubt; inactive = no such curve, though single readings can be large; an effect the other way counts as inactive or inconclusive.
SMILES,A549 tox,IDH1 R132H inh,Nrf2 activator,Nrf2 inh,LDHA inh,12-LOX inh
O=C(c1ccccc1)N1CCN(C(=O)c2ccc([N+](=O)[O-])cc2)CC1,-0.2%,1.1%,-0.1%,u,3.9,-2.6%
CN(c1ccccc1)S(=O)(=O)c1ccc(C(=O)Nc2nnc(-c3ccc(F)cc3)o2)cc1,-15.3%,-7.4%,0.0%,23.1µM*,2.8,x
Cc1ccsc1C(=O)N1CCSCC1,x,x,x,x,2.2,-9.7%
O=C(Nc1cc(Cl)cc(Cl)c1)N1CCN(C(=O)C2CCCO2)CC1 (stereo not drawn),5.8%,1.9%,0.5%,16.4µM*,-5.7,-1.1%
CCN1CCN(C(CC(C)C)c2nnnn2CS(=O)(=O)c2ccc(C)cc2)CC1 (stereo not drawn),-0.4%,7.5%,-0.8%,0.2%,-12.4,7.08µM*
Cc1cccc(-c2nc3cc(NC(=O)/C=C/c4ccco4)ccc3o2)c1,x,x,x,x,3.2,11.2µM*
O=C1c2ccccc2CCCC12N=NCC2c1cccc2ccccc12 (stereo not drawn),-4.2%,1.4%,-0.5%,16.4µM*,-16.8,0.5%
CCCOc1cc(S(=O)(=O)N2CCN(CCO)CC2)ccc1Br,x,x,x,x,-13.3,u
Cc1noc(C)c1CC(=O)NC1CCCc2c1[nH]c1ccccc21 (stereo not drawn),x,x,x,x,x,-5.3%
Cc1ccc(-n2cccc2/C=C2/C(=N)N3C(=NC2=O)SN=C3S(C)(=O)=O)cc1Cl,-28.6%,-3.0%,-0.2%,8.5%,-10.5,14.1µM*
O=C1CC(SC(=S)C2CCCC2=O)C(=O)N1 (stereo not drawn),x,7.7%,4.7%,x,4.6,22.4µM*
Cc1nnc(NC(=O)c2cc(=O)c3cc(Cl)cc(Cl)c3o2)s1,x,x,x,x,12.6,u
C=CCSC1=C(C#N)C(c2ccccc2Cl)CC(=O)N1 (stereo not drawn),1.3%[1.84 µM],0.7%,-0.1%,-21.2%,-9.3,u
CCN1/C(=C/c2ccc3cc(C)ccc3[n+]2CC)Sc2cc(C)c(C)cc21,u,-3.0%,-0.5%,1.3µM*,-12.4,50.1µM*
COc1ccc(N2CCN(c3nc(=S)n(-c4ccccc4)c(C)c3C(C)=O)CC2)cc1,14.9%,-2.5%,-0.1%,5.2%,-4.6,39.8µM*
Cc1c(C(=O)/C=C/c2cccs2)oc2ccc(F)cc12,1.6%,8.2%,7.94µM*,u,1.9,27.7%
Cc1cc(C)c(C#N)c(OCC(=O)c2ccc(Br)cc2)n1,-2.6%,10.8%,6.31µM*,2.6%,0.1,-11.8%
CC(C)(C)OC(=O)NCCCCCNC(=O)c1[nH]cnc1C(=O)Nc1ccc(Cl)cc1,u,-0.4%,-4.0%,16.4µM*,4.1,-4.4%
CC1(C)CC(=O)c2cc(N=C/C(C(=O)c3ccccc3)=C(\O)c3ccccc3)c(=O)oc2C1,1.7%,-0.4%,11.2µM*,11.4%,2.8,-3.6%
CC(=O)NC1(C)CCN(Cc2ccccc2-c2ccc3ccccc3c2)C1 (stereo not drawn),x,x,x,x,x,31.6µM*
Cc1ccc(C(=O)N/N=C/CC(C)C)cc1,x,x,x,x,9.5,8.2%
CCC(=O)Nc1ccc2ccccc2c1,-0.7%,1.2%,-0.2%,9.9%,-1.3,-7.1%
O=C(Nc1ccc(F)cc1)c1ccc(NC(=O)C2CCCO2)cc1 (stereo not drawn),-1.7%,1.3%,2.2%,-5.4%,-4.2,x
O=S(=O)(CCN1CCC2(CC1)OCCO2)c1ccccc1,x,x,x,x,3.5,43.1%
COc1ccc(NC(=O)N2CCN(c3cccc(C(F)(F)F)c3)CC2)cc1OC,-4.5%,4.9%,0.2%,u,11.2,-16.7%
SMILES,A549 tox,IDH1 R132H inh,Nrf2 activator,Nrf2 inh,LDHA inh,12-LOX inh
NC(=O)c1ccccc1OCc1cccc(C(F)(F)F)c1,x,x,x,x,5.4,31.0%
CCOc1ccc(C(=O)NC(=S)Nc2ccc(N3CCC(C)CC3)cc2)cc1[N+](=O)[O-],-3.9%,3.5%,0.1%,-14.5%,-1.8,4.9%
CCOC(=O)Nc1cccc(OCC(=O)Nc2ccc(OC)cc2OC)c1,u,-1.8%,1.5%,14.6µM*,4.0,0.0%
c1ccc(CN2CCN(c3ncnc4c3[nH]c3ccccc34)CC2)cc1,-19.3%,9.2%,0.1%,14.6µM*,-7.8,31.2%
Cc1ccc(S(=O)(=O)N2CCN(C(C(=O)O)c3c[nH]c4ccccc34)CC2)cc1 (stereo not drawn),x,x,x,x,3.7,-10.1%
CC(C)N(C)S(=O)(=O)N(C)CC1COc2ccccc2O1 (stereo not drawn),x,x,x,x,-32.4*,15.5%
CCC(c1cccs1)N1C(=O)[C@H]2CN(S(=O)(=O)c3cccc(Cl)c3)C[C@H]2C1=O (stereo partly drawn),x,x,x,x,x,31.6µM*
CS(=O)(=O)c1nc(S(=O)(=O)c2ccc(Cl)cc2)c(N2CCOCC2)s1,-2.7%,2.3%,6.31µM*,u,-4.8,-2.5%
O=S(=O)(c1ccc(Br)cc1Cl)N1CCNCC1,x,x,x,x,0.6,-10.3%
CCCOc1cccc(-c2cc(-c3n[nH]c(=S)n3CC)c3ccccc3n2)c1,u,1.2%,5.2%,13µM*,-3.8,u
Cc1ccc(-n2c(SCC(=O)O)nc3c(sc(=S)n3-c3ccc(C)c(C)c3)c2=O)cc1,-8.7%,5.1%,-0.3%,-9.5%,-4.2,0.0%
Cc1sc2ncnc(N3CCN(S(=O)(=O)c4ccc(C(C)(C)C)cc4)CC3)c2c1C,u,-2.7%,-1.1%,u,-4.5,313.1%
Cc1ccc(-c2csc(NC(=O)CCNC(=O)c3ccc(Cl)cc3)n2)cc1,-0.6%,-12.4%,0.4%,2.8%,2.2,-1.9%
O=C(c1ccc2c(c1)OCO2)N(Cc1ccco1)C1(C(=O)NC2CCCCC2)CCCCC1,u,-3.4%,2.9%,18.4µM*,6.9,5.6%
O=C(Nc1cccc(S(=O)(=O)C(F)F)c1)c1ccc(S(=O)(=O)N2CCOCC2)cc1,-1.5%,4.0%,1.1%,-37.2%,-10.7,117.2%
Cc1cc(C(=O)COC(=O)c2ccco2)c(C)n1Cc1cccs1,x,x,x,x,2.1,-7.5%
OCCN1CCN(c2nc(NCc3ccco3)c3ccccc3n2)CC1,-5.0%,3.2%,-0.4%,-4.1%,-10.0,u
O=C(Nc1nnc(-c2cccnc2)s1)C(=O)c1c[nH]c2ccccc12,x,x,x,x,13.5,52.6%
COc1cc(OC)c(OC)cc1/C=C1\CCC/C(=C\c2cc(OC)c(OC)cc2OC)C1=O,u,-7.0%,23.7%,u,6.5,u
CCNC(=O)NC(=O)COC(=O)c1cc(-c2cccs2)nc2ccccc12,x,x,x,x,7.4,u
COc1ccc(OCC(=O)Nc2cc(-c3nc4ccc(C)cc4o3)ccc2C)cc1,x,x,x,x,-5.1,-16.9%
CCCn1c(/C=N/Nc2nc3ccccc3[nH]2)nc2ccccc21,u,2.3%,2.5%[9.22 µM],14.6µM*,-1.9,10.9%
Nc1ncccc1OCc1cccc(C(F)(F)F)c1,u,3.4%,0.2%,16.4µM*,6.3,7.2%
COc1ccc2nc(NC(=O)c3ccccc3F)sc2c1,7.3%,0.9%,u,1.3µM*,-3.3,0.0%
